# Measurements taken from PubChem BioAssay (NCATS).
# Results filed as inconclusive are left out. A call without a number means that no potency is given here. The source made the active and inactive calls. The call rests on the fitted dose curve; in most records, active means well fitted cell-killing curve with a large enough effect; inconclusive means small, poorly fitted or top-dose-only effect; inactive means flat fitted curve, though single readings scatter.
# Assay: Quantitative highthroughput screen to assess conditional lethalithy of NOMO1 cells grown in RPMI1640 with untreated serum (RPMI+s) (AID 1963876); further: nearly all actives have a fitted effect of over 35% in size
# Conditions: NOMO1 AML cells in RPMI+serum, CellTiter-Glo viability, 48 h; series mostly up to 45.8 µM
# Method in brief: (§1)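 Each medium arm—HPLM with 10% dialyzed FBS, or RPMI1640 with 5 mM glucose and 10% untreated or dialyzed FBS—was screened against an 11-point, 3-fold compound titration for 48 h at 37 °C, with CellTiter-Glo luminescence as endpoint.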
# Potency means the concentration at half of the fitted maximal effect.
row,SMILES,Potency
1,O=c1oc2c(O)c(O)cc3c(=O)oc4c(O)c(O)cc1c4c23,inactive
2,Cc1nnc(NS(=O)(=O)c2ccc(N)cc2)s1,9.35 µM (active)
3,NC1=N[C@H]2[C@H](CS[C@H]2CCCCC(=O)O)N1,inactive
4,Nc1ccn([C@@H]2CS[C@H](CO)O2)c(=O)n1,inactive
5,N#Cc1ccc(C(c2ccc(C#N)cc2)n2cncn2)cc1,inactive
6,CC(C)Cn1cnc2c(N)nc3ccccc3c21,inactive
7,c1ccc([C@H]2CN3CCSC3=N2)cc1,inactive
8,Cn1ccc2cc3c(cc21)CCN3C(=O)Nc1cccnc1,inactive
9,C=CCn1c(=O)c2cnc(Nc3ccc(N4CCN(C)CC4)cc3)nc2n1-c1cccc(C(C)(C)O)n1,1.05 µM (active)
10,CC(=O)OCC(CCn1cnc2cnc(N)nc21)COC(C)=O,inactive
11,OC[C@H]1O[C@@H](OCCc2ccc(O)cc2)[C@H](O)[C@@H](O)[C@H]1O,inactive
12,CC(=O)c1cnc2ccc(-c3cc(Cl)c(O)c(Cl)c3)nc2c1NC1CCC(CN(C)C)CC1 (stereo not given),0.132 µM (active)
13,CCc1c(O)cc(O)c(C(=O)c2ccc(OCCN3CCOCC3)c(OC)c2)c1CC(=O)N(CCOC)CCOC,2.96 µM (active)
14,Cn1cnc([N+](=O)[O-])c1Sc1ncnc2nc[nH]c12,6.62 µM (active)
15,Cc1ccc(C(=O)Nc2ccc(S(=O)(=O)O)c3cc(S(=O)(=O)O)cc(S(=O)(=O)O)c23)cc1NC(=O)c1cccc(NC(=O)Nc2cccc(C(=O)Nc3cc(C(=O)Nc4ccc(S(=O)(=O)O)c5cc(S(=O)(=O)O)cc(S(=O)(=O)O)c45)ccc3C)c2)c1,inactive
16,C[C@@H](c1ncncc1F)[C@](O)(Cn1cncn1)c1ccc(F)cc1F,inactive
17,C=CC(=O)Nc1cc2c(Nc3ccc(F)c(Cl)c3)ncnc2cc1OCCCN1CCOCC1,inactive
18,Oc1c(Cl)cc(Cl)c2cccnc12,inactive
19,CC[N+](CC)(CC)CCOc1cccc(OCC[N+](CC)(CC)CC)c1OCC[N+](CC)(CC)CC,inactive
20,C#CCN[C@@H]1CCc2ccccc21,inactive

row,SMILES,Potency
1,Fc1cc(-c2cccc3ncc(-c4cnn(C5CCNCC5)c4)nc23)cc(F)c1CN1CCOCC1,8.33 µM (active)
2,O=C1CSC(=O)N1C(CCc1ccncc1)COc1ccc(-c2cccc([N+](=O)[O-])c2)cc1 (stereo not given),inactive
3,NC(=O)c1cccc2cn(-c3ccc([C@@H]4CCCNC4)cc3)nc12,inactive
4,C1COC(NC(C2CC2)C2CC2)=N1,inactive
5,COc1cc2c(cc1OC)CN(CCc1ccc(NC(=O)c3cc(OC)c(OC)cc3NC(=O)c3cnc4ccccc4c3)cc1)CC2,inactive
6,CCCCOc1c(C(=O)c2c(F)cc(C)cc2F)cnc2n[nH]cc12,inactive
7,CC(C)CC(=O)Nc1n[nH]c2c1CN(C(=O)C1CCN(C)CC1)C2(C)C,3.72 µM (active)
8,Cc1nc2n(c(=O)c1CCN1CCC(c3noc4cc(F)ccc34)CC1)CCCC2,inactive
9,CCn1cc(C(=O)O)c(=O)c2cc(F)c(N3CCNCC3)cc21,inactive
10,CNC1CCCN(c2c(F)cc3c(=O)c(C(=O)O)cn(C4CC4)c3c2OC)C1 (stereo not given),inactive
11,Clc1ccc(C2(c3ccc(-c4cn[nH]c4)cc3)CCNCC2)cc1,14.8 µM (active)
12,CC(=O)N(O)CCCCCNC(=O)CCC(=O)N(O)CCCCCNC(=O)CCC(=O)N(O)CCCCCN,0.0186 µM (active)
13,CO[C@@H]1COCC[C@@H]1N[C@@H]1CC[C@@](C(=O)N2CCc3ncc(C(F)(F)F)cc3C2)(C(C)C)C1,inactive
14,Cc1cnc(CNC(=O)c2c(=O)c3ccc(N4CCCN(C)CC4)nc3n3c2sc2ccccc23)cn1,inactive
15,Nc1cc(C(Cl)=C(Cl)Cl)c(S(N)(=O)=O)cc1S(N)(=O)=O,7.43 µM (active)
16,CCOC(=O)C1=C(N)Oc2ccc(Br)cc2C1C(C#N)C(=O)OCC (stereo not given),inactive
17,Cc1cnc(Nc2ccc(N3CCN(C)CC3)cc2)nc1Nc1cccc(S(=O)(=O)NC(C)(C)C)c1,13.2 µM (active)
18,N=c1nc(N2CCCCC2)cc(N)n1O,inactive
19,CCOC(=O)c1ncn2c1CN(C)C(=O)c1cc(F)ccc1-2,inactive
20,CCCn1c(=O)c2[nH]c(-c3cnn(Cc4cccc(C(F)(F)F)c4)c3)nc2n(CC)c1=O,6.62 µM (active)

# Assay: Quantitative highthroughput screen to assess conditional lethalithy of NOMO1 cells grown in RPMI1640 with dialyzed fetal bovine serum (RPMI+ds) (AID 1963877); further: nearly all actives have a fitted effect of over 30% in size
# Conditions: NOMO1 in RPMI+dialyzed FBS viability, ATP luminescence, 48 h; series mostly up to 45.8 µM
# Method in brief: as §1
row,SMILES,Potency
1,Cc1nnc(NS(=O)(=O)c2ccc(N)cc2)s1,5.26 µM (active)
2,NC1=N[C@H]2[C@H](CS[C@H]2CCCCC(=O)O)N1,inactive
3,CC(C)Cn1cnc2c(N)nc3ccccc3c21,inactive
4,c1ccc([C@H]2CN3CCSC3=N2)cc1,inactive
5,Cn1ccc2cc3c(cc21)CCN3C(=O)Nc1cccnc1,inactive
6,C=CCn1c(=O)c2cnc(Nc3ccc(N4CCN(C)CC4)cc3)nc2n1-c1cccc(C(C)(C)O)n1,0.418 µM (active)
7,CC(=O)OCC(CCn1cnc2cnc(N)nc21)COC(C)=O,inactive
8,OC[C@H]1O[C@@H](OCCc2ccc(O)cc2)[C@H](O)[C@@H](O)[C@H]1O,inactive
9,CC(=O)c1cnc2ccc(-c3cc(Cl)c(O)c(Cl)c3)nc2c1NC1CCC(CN(C)C)CC1 (stereo not given),0.132 µM (active)
10,CCc1c(O)cc(O)c(C(=O)c2ccc(OCCN3CCOCC3)c(OC)c2)c1CC(=O)N(CCOC)CCOC,3.32 µM (active)
11,Cn1cnc([N+](=O)[O-])c1Sc1ncnc2nc[nH]c12,5.26 µM (active)
12,Cc1ccc(C(=O)Nc2ccc(S(=O)(=O)O)c3cc(S(=O)(=O)O)cc(S(=O)(=O)O)c23)cc1NC(=O)c1cccc(NC(=O)Nc2cccc(C(=O)Nc3cc(C(=O)Nc4ccc(S(=O)(=O)O)c5cc(S(=O)(=O)O)cc(S(=O)(=O)O)c45)ccc3C)c2)c1,8.33 µM (active)
13,C[C@@H](c1ncncc1F)[C@](O)(Cn1cncn1)c1ccc(F)cc1F,inactive
14,C=CC(=O)Nc1cc2c(Nc3ccc(F)c(Cl)c3)ncnc2cc1OCCCN1CCOCC1,2.96 µM (active)
15,CC[N+](CC)(CC)CCOc1cccc(OCC[N+](CC)(CC)CC)c1OCC[N+](CC)(CC)CC,inactive
16,C#CCN[C@@H]1CCc2ccccc21,inactive
17,O=C1CSC(=O)N1C(CCc1ccncc1)COc1ccc(-c2cccc([N+](=O)[O-])c2)cc1 (stereo not given),inactive
18,NC(=O)c1cccc2cn(-c3ccc([C@@H]4CCCNC4)cc3)nc12,inactive
19,C1COC(NC(C2CC2)C2CC2)=N1,inactive
20,COc1cc2c(cc1OC)CN(CCc1ccc(NC(=O)c3cc(OC)c(OC)cc3NC(=O)c3cnc4ccccc4c3)cc1)CC2,inactive
21,CC(C)CC(=O)Nc1n[nH]c2c1CN(C(=O)C1CCN(C)CC1)C2(C)C,5.9 µM (active)
22,Cc1nc2n(c(=O)c1CCN1CCC(c3noc4cc(F)ccc34)CC1)CCCC2,inactive
23,CCn1cc(C(=O)O)c(=O)c2cc(F)c(N3CCNCC3)cc21,inactive
24,Clc1ccc(C2(c3ccc(-c4cn[nH]c4)cc3)CCNCC2)cc1,4.18 µM (active)
25,CC(=O)N(O)CCCCCNC(=O)CCC(=O)N(O)CCCCCNC(=O)CCC(=O)N(O)CCCCCN,0.0831 µM (active)
26,CO[C@@H]1COCC[C@@H]1N[C@@H]1CC[C@@](C(=O)N2CCc3ncc(C(F)(F)F)cc3C2)(C(C)C)C1,inactive
27,Cc1cnc(CNC(=O)c2c(=O)c3ccc(N4CCCN(C)CC4)nc3n3c2sc2ccccc23)cn1,inactive
28,CCOC(=O)C1=C(N)Oc2ccc(Br)cc2C1C(C#N)C(=O)OCC (stereo not given),inactive
29,N=c1nc(N2CCCCC2)cc(N)n1O,inactive
30,CCOC(=O)c1ncn2c1CN(C)C(=O)c1cc(F)ccc1-2,inactive
